Reference: article PMC4336329 (PLoS ONE, 2015)
Screen size: about 310,000 compounds; about 14,000 (4.5%) showed an effect of 50% or more. The effect is printed as a negative number. For the sample, strong results were picked, then their nearest neighbours and some compounds at random.

Target: human ether-à-go-go-related gene (hERG) potassium channel (human, UniProt Q12809)
Test: primary screen, population patch clamp on CHO cells stably expressing hERG; higher = less effect of the substance
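Further: peak tail current of the secondary pulse compared with the same well before compound.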

Chain of human ether-à-go-go-related gene (hERG) potassium channel (Q12809 whole entry, looked up): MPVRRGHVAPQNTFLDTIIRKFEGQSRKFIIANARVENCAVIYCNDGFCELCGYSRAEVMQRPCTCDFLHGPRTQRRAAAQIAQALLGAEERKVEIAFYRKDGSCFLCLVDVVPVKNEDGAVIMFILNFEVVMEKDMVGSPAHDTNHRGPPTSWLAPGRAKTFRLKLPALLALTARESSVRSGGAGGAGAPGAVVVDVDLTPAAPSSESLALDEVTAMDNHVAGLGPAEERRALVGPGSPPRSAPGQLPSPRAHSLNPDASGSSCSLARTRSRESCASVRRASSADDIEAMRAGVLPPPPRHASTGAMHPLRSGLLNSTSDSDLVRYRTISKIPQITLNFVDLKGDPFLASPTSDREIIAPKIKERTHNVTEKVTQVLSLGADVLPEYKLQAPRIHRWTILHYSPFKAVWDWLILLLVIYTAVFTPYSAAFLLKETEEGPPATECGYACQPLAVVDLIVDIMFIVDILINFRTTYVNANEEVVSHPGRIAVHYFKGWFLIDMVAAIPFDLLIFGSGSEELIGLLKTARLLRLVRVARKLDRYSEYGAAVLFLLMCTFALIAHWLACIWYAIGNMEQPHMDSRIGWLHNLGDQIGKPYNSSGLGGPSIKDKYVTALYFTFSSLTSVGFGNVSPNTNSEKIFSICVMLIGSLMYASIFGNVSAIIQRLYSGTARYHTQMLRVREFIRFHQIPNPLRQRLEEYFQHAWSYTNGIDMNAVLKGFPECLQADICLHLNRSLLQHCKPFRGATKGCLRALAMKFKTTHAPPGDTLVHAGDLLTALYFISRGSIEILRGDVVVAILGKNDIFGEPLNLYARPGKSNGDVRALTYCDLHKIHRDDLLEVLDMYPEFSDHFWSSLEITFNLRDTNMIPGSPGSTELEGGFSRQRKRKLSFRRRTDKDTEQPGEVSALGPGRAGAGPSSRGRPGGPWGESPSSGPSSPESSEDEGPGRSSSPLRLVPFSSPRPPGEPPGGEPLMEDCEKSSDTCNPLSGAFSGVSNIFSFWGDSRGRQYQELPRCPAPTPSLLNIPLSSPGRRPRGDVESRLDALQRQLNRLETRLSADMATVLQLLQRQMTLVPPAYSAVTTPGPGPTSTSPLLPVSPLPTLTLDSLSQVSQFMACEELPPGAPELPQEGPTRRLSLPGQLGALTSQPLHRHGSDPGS

| SMILES | hERG current change (%, negative = inhibition) at 10uM [%] |
| --- | --- |
| O=C(OCC(=O)N1CCCC1=O)c1cc(S(=O)(=O)N2CCOCC2)ccc1F | -22.5 |
| O=C(CN(C(=O)c1csnn1)c1cccc2ccccc12)NC1CCCC1 | -2.34 |
| COc1ccc(C2C=C(c3cccs3)Nc3nc(CCCO)nn32)cc1 (centres unmarked) | -57.9 |
| CC1(C)CC(N2CCCC2)=CC(=[N+]2CCCC2)C1.[I-] | -12.1 |
| Cc1cc(NC(=O)NC(=O)c2ccccc2)no1 | 23.1 |
| O=C(CCC(=O)N1CCOc2ccc(Cl)cc21)NCCCN1CCN(c2ccccc2F)CC1 | -66.5 |
| Cc1ccc(S(=O)(=O)N2CCN(C(=O)COC(=O)c3ccc(Br)o3)CC2)c(C)c1 | -10.3 |
| O=C(c1ccc(S(=O)(=O)N2CCCC2)cc1)N1CCN(Cc2ccc3c(c2)OCO3)CC1 | -28 |
| Cc1ccccc1OCCCC(=O)Nc1ccc2c(c1)OCO2 | 5.46 |
| O=C(C1CCCO1)N1CCN(C(c2ccccc2)c2ccccc2)CC1 (centres unmarked) | 0.514 |
| CCN(C(=O)Nc1ccccc1)c1ccccc1 | 4.25 |
| O=C(CN1CCN(C(=O)c2ccco2)CC1)Nc1cc(C(F)(F)F)ccc1Cl | -63.6 |
| CSc1nnc(NC(=O)c2ccc(C)c(S(=O)(=O)N3CCOCC3)c2)s1 | 0.594 |
| Cc1csc(NC(=O)C2CCN(S(=O)(=O)c3ccc4c(c3)oc(=O)n4C)CC2)n1 | -11.5 |
| CCc1cccc2c(C(=O)C(NCCCOC)c3ccccc3)c[nH]c12 (centres unmarked) | 2.05 |
| CCCc1cc(=O)oc2cc(C)cc(OCC(=O)NCCCn3ccnc3)c12 | -76.4 |
| CC(OC(=O)c1snc(C(=O)NC2CCCCC2)c1N)C(=O)NC1CCCCC1 (centres unmarked) | -3.99 |
| Cc1cc(Cl)ccc1OCC(=O)NCCCn1ccnc1 | -29.8 |
| S=C1NC[C@H](Cc2cccc3ccccc23)N1CC1CCCCC1 | 10.3 |
| O=C(COC(=O)C1CCCCC1)Nc1ccc(N2CCCCC2)cc1 | 2.16 |
| COc1cc(NC(=O)CN2CCN(c3ccccc3F)CC2)c(C)cc1[N+](=O)[O-] | 28.2 |
| Cc1ccccc1OCc1ccc(C(=O)N2CCOCC2)o1 | 6.86 |
| O=C(Nc1ccc(Cl)cc1)N1CCN(c2ccc3nnc(-c4ccc(F)cc4)n3n2)CC1 | -28.3 |
